# Only a selection was taken, and hits are over-represented in it overall.
# PTAP-TSG101 blk = TSG101-PTAP interaction inhibition, HIV-1 budding | Fluorescence polarization, FITC-PTAP peptide/Tsg101, 20 min | Potency, µM (top dose mostly 115 µM), actives largely listed as inhibitors | 44,000 tested, under 10 active
#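 Read-out is FITC fluorescence polarization. Compounds were added to Tsg101 binding domain (10 uM final), then FITC-PTAP peptide (50 nM final), 20 min at r.t. Total S+P intensity flags fluorescent compounds.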
# FH mod = Identification of activators of human fumarate hydratase by quantitative high-throughput screening. Potency, µM (top dose mostly 79.9 µM), hits mostly inhibitors. Fumarate hydratase, mitochondrial (Homo sapiens), P07954. actives 0.22% (n = 54,000). AID 1347055, 2019. FH coupled MDH/diaphorase resazurin fluorescence, 15 min; note: the screen sought activators but most active calls are inhibition curves; nearly all actives have a fitted effect of over 45% in size
# B2AR arrestin ag = agonists recruiting beta-arrestin to human beta2-adrenergic receptor; Potency, µM (series often up to 46.1 µM), actives largely listed as activators; HTLA Tango cells, beta-arrestin recruitment, luciferase luminescence, 18 h; 44,000 tested, under 10 active
# Target sequence (P07550 whole entry, looked up): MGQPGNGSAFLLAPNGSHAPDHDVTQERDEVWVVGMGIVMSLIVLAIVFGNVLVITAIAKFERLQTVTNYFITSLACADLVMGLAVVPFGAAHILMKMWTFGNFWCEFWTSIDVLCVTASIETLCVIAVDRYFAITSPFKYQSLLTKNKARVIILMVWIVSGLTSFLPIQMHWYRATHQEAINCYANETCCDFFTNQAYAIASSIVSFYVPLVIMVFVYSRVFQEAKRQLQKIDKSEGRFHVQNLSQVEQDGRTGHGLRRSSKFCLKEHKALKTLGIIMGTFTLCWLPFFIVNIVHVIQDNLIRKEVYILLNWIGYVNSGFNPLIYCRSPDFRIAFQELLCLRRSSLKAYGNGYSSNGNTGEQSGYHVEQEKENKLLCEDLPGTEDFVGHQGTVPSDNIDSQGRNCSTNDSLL
#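 Tango cells expressing recombinant beta2-AR and beta-arrestin were treated with compounds (up to 46 microM titration) in DMEM with 1% FBS for 18 hr at 37 degrees C. Beta-arrestin recruitment drove tTA-dependent luciferase, read by luminescence; curves were fitted and classed.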
# GALK inh = inhibits human galactokinase. P51570. recombinant GALK, Kinase-Glo ATP luminescence, 1 h. Potency, µM (doses to about 57.5 µM), actives largely listed as inhibitors. 44,000 tested, under 10 active. AID 1347072
#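 Luminescent ATP-depletion readout (Kinase-Glo Plus, 10 min) after 1 h RT reaction of 5 nM GALK, 35 uM ATP, 100 uM galactose, pH 8.0 HEPES buffer. Decreased kinase activity scored as inhibition.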
# NTMT1 inh = inhibitors of human N-terminal methyltransferase NTMT1. Q9BV86. NTMT1 MTase-Glo SAH luminescence, purified enzyme. Potency, µM (highest dose often 114 µM), actives largely listed as inhibitors. actives 2.5% (n = 59,000). AID 1645870; note: nearly all actives have a fitted effect of over 65% in size
# DYRK1A inh = inhibitors of human DYRK1A kinase; shares compounds with NTMT1 inh; recombinant DYRK1A, Kinase-Glo ATP depletion luminescence; Potency, µM (highest dose often 76.9 µM), hits mostly inhibitors; actives 80% (n = 100); AID 2705
# NNMT inh = blocks human NNMT methyltransferase | shares compounds with NTMT1 inh | NNMT MTase-Glo luminescence, SAH detection | Potency, µM (titrated, usually from 57.1 µM), usual class: inhibitors | actives 10% (n = 120) | AID 1645878
# A number is an active result; – = inactive; ? = inconclusive; · = no result given; ! = a repeat was not active; [ ] = another dose, or the depositor's remark. Calls come from the whole dose curve; as a rule, active = well fitted curve in the direction sought with a large enough effect; inconclusive = small, poorly fitted or top-dose-only effect, or another doubt; inactive = no such curve, though single readings can be large; an effect the other way counts as inactive or inconclusive.
SMILES,PTAP-TSG101 blk,FH mod,B2AR arrestin ag,GALK inh,NTMT1 inh,others
CCCc1nnc(-c2cnn(C)c2N)n1CCCn1ccnc1,·,·,·,·,–,
Cn1cnc(CCNc2ncnc3ccc(-c4ccc5c(c4)OCO5)cc23)c1,·,·,·,·,–,DYRK1A inh=1.5µM
N#CC1=C2SCN(C3CCCCC3)CN2C(=O)CC1c1ccc(Br)cc1 (stereo not given),–,–,–,–,35.5µM,
CC(C)(C)c1ccc(CSc2nc3ncc(Br)cc3[nH]2)cc1,·,·,·,·,–,
COc1ccc(-c2cc(C(C)=O)c(C)n2CCC(=O)Nc2ccc(C)c(Cl)c2)cc1,–,?,–,–,?,
O=c1[nH]cnc2nc[nH]c12,·,–,·,·,22µM,
CNCc1ccc(-c2[nH]c3cc(F)cc4c3c2CCNC4=O)cc1,·,–,·,·,6.3µM!,
CCOC(=O)c1ccoc1-c1ccc2ncnc(NCc3ccc(C)o3)c2c1,·,·,·,·,?,DYRK1A inh=23µM
CC1(C)SCCN(S(=O)(=O)c2ccc(OCC#CCO)cc2)[C@H]1C(=O)NO,·,·,·,·,–,
O=C(Nc1ccc(S(=O)(=O)Nc2nccs2)cc1)c1ccnc2ccccc12,·,·,·,·,–,
C[C@H](Nc1nc(N[C@H](C)C(F)(F)F)nc(-c2cccc(Cl)n2)n1)C(F)(F)F,·,·,·,·,–,
COc1cc(C(=O)NS(=O)(=O)c2ccccc2C)ccc1Cc1cn(C)c2ccc(NC(=O)OC3CCCC3)cc12,·,–,·,·,70.8µM,
CCCNC(=O)c1cn2ncnc(Nc3cc(C(=O)NC4CC4)ccc3C)c2c1C,·,·,·,·,–,
Cc1ccc(C)n1-c1cccc(C(=O)O)c1,·,·,·,·,2.24µM,
Cc1cc(N[S+](=O)([O-])c2ccc(NC(=O)Cc3ccc(F)c(C)c3)cc2)no1,·,·,·,·,–,
Cc1cccc(C#Cc2cc(F)cc(C#N)c2)n1,·,?,·,·,–,
CCOC(=O)c1ccc(-c2ccc3ncnc(NCc4csc(C)n4)c3c2)o1,·,·,·,·,–,DYRK1A inh=9.2µM
O=C1Cc2cc(S(=O)(=O)N3CCN(c4ccc(F)cc4)CC3)ccc2N1,·,·,·,·,–,
CN1CCc2cc(NC(=O)Nc3cccnc3)ccc21,·,–,·,·,·,
CN(Cc1ccccc1)C(=O)C1CCN(Cc2cccc3ccccc23)CC1,·,·,·,·,–,
CC(=O)C1=C(c2ccc(Cl)c(Cl)c2)N(C(C)=O)n2cnnc2S1,–,?,–,–,56µM,
Cc1ccc(-n2[nH]c(C)c(N=Nc3cccc(-c4cccc(C(=O)O)c4)c3O)c2=O)cc1C,·,?,·,·,35µM!,
CC(=O)Nc1sc2c(c1-c1ccc(N3CCN(C(C)=O)CC3)nc1)CCNC2,·,·,·,·,–,
COc1cccc(-c2cc(=O)c3ccccc3o2)c1N,·,–,·,·,–,
COc1cccc(C(=O)NCCNc2nc3cc(C)cc(C)c3cc2C#N)c1,·,–,·,·,–,NNMT inh=?
SMILES,PTAP-TSG101 blk,FH mod,B2AR arrestin ag,GALK inh,NTMT1 inh,others
COc1ccc2c(c1)c(C1=C(c3c[nH]c4ccccc34)C(=O)NC1=O)cn2CCCN(C)C,·,–,·,·,14.1µM,
Cc1ccc(NC(=O)N(Cc2cn(C)c3ccccc23)C2CCCCC2)cc1C,–,–,–,–,–,
C=CC(=O)Nc1cc(Nc2ncc(Cl)c(-c3c[nH]c4ccccc34)n2)c(OC)cc1N(C)CCN(C)C,·,–,·,·,20µM,
Cc1ccc(C2N=C(Nc3nc4ccccc4o3)NC3=C2C(=O)CCC3)s1 (stereo not given),·,·,·,·,–,
C=CC(=O)N1CCC[C@H](n2c(=O)n(-c3ccc(Oc4ccccc4)cc3)c3c(N)ncnc32)C1,·,·,·,·,89µM,
O=C(/C=C\n1cnc(-c2cc(C(F)(F)F)cc(C(F)(F)F)c2)n1)NNc1ccccn1,·,·,·,·,–,
CCOC(=O)c1ccc(-c2ccc3ncnc(NCc4ncc[nH]4)c3c2)o1,·,·,·,·,–,DYRK1A inh=2.3µM
Cc1ccc(CNC(=O)c2c(C)oc3ncnc(N4CCOCC4)c23)cc1,–,–,–,–,–,
CCN(CCc1cn(C)cn1)c1ncnc2ccc(-c3ccc4c(c3)OCO4)cc12,·,·,·,·,?,DYRK1A inh=2.3µM
COc1cccc(NCc2ccc(O)c3ncccc23)n1,·,·,·,·,–,
CN(C)[C@@H]1C(=O)C(C(N)=O)=C(O)[C@@]2(O)C(=O)C3=C(O)c4c(O)cccc4C[C@H]3C[C@@H]12,·,–,·,·,?,
CC1(CO)CC(O)[C@]2(C(=O)O)CCC34CC3(C=CC3[C@]5(C)C(CC[C@]34C)C(C)(CO)[C@@H](O)[C@H](O)[C@@H]5O)C2C1 (stereo not given in full),·,–,·,·,–,
CC(C)(Sc1ccc(CCN(CCCCC2CCCCC2)C(=O)NC2CCCCC2)cc1)C(=O)O,·,25.1µM!,·,·,31.6µM!,
O=C(OCc1ccccc1)N1CCN(C(=O)[C@H](Cc2ccc(O[S+](=O)([O-])c3cccc4cnccc34)cc2)N[S+](=O)([O-])c2cccc3cnccc23)CC1,·,·,·,·,–,

# Compound activity as filed in PubChem.
